According to PubChem BioAssay (Tox21):
Results filed as inconclusive are left out. Values without a mark were called inactive. Active and inactive are the calls of the source. Unless noted, the call rests on the fitted dose curve; in most records, active means well fitted cell-killing curve with a large enough effect in the repeat runs; inconclusive means weak or mixed curves, or effect the other way; inactive means no such curve, though single readings can be large or run the other way.

Target: Peroxisome proliferator-activated receptor delta (Homo sapiens) (UniProt Q03181)
Experiment: qHTS assay to identify small molecule antagonists of the peroxisome proliferator-activated receptor delta (PPARd) signaling pathway (AID 743215; active means well fitted inhibition curve with a large enough effect in the signal ratio in the repeat runs, not every such curve was filed as active; the % refers to the signal ratio;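 further: cells stimulated with agonist L165041 at 300 nM final during compound exposure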)
Conditions: HEK293H PPARd-UAS-bla, beta-lactamase FRET ratio, antagonist, 17 h; series mostly up to 62 µM
Method in brief: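 Read-out is beta-lactamase FRET fluorescence, measured 2 h after substrate addition at room temperature. Beforehand, UAS-bla HEK293H cells carrying the PPARd reporter were exposed to compounds with L165041 at 300 nM final for 17 h at 37 C.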
On the % scale 0 is the no-effect control and ±100 the full control effect.

Sequence of Peroxisome proliferator-activated receptor delta (Homo sapiens) (Q03181 whole entry, looked up): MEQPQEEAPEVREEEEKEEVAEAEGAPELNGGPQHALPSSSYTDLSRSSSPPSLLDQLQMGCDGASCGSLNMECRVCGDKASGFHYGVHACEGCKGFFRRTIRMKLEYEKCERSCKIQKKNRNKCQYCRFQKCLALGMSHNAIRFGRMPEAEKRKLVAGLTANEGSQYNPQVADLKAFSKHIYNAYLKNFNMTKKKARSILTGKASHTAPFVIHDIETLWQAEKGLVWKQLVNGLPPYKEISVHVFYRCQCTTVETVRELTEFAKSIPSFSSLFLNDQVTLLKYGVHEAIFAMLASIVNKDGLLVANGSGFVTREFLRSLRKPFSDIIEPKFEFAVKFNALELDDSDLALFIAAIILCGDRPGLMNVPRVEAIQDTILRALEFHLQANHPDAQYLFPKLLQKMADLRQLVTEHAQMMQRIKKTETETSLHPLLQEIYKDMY

Row | SMILES | outcome
1 | CC(=O)Nc1ccc(OCC(O)CNC(C)C)cc1 (centres undefined) | inactive
2 | CCCO[Si](OCCC)(OCCC)OCCC | inactive
3 | CCCc1nn(C)c2c(=O)[nH]c(-c3cc(S(=O)(=O)N4CCN(C)CC4)ccc3OCC)nc12 | inactive
4 | CN(C)C(=O)Oc1cccc([N+](C)(C)C)c1 | inactive
5 | CC[C@H]1OC(=O)[C@H](C)[C@@H](O[C@H]2C[C@@](C)(OC)[C@@H](O)[C@H](C)O2)[C@H](C)[C@@H](O[C@@H]2O[C@H](C)C[C@H](N(C)C)[C@H]2O)[C@](C)(OC)C[C@@H](C)C(=O)[C@H](C)[C@@H](O)[C@]1(C)O | inactive
6 | OCCCCCO | inactive
7 | CCCCOCCOC(=O)COc1cc(Cl)c(Cl)cc1Cl | inactive
8 | CC1(C)[C@@H]2CC[C@@]1(C)[C@H](O)C2 | inactive
9 | CC1CCC(CO)CC1 (centres undefined) | inactive
10 | CCCCS(=O)(=O)N[C@@H](Cc1ccc(OCCCCC2CCNCC2)cc1)C(=O)O | inactive
11 | CC(C)NNC(=O)c1ccncc1 | inactive
12 | NC(=O)Cc1cccc2ccccc12 | inactive
13 | CCCC[N+](C)(CCCC)CCCC | inactive
14 | CCOC(=O)c1ccccc1 | inactive
15 | C=CN1CCCCCC1=O | inactive
16 | CO/N=C(\C(=O)N[C@@H]1C(=O)N2C(C(=O)O)=C(CSc3nc(=O)c(O)nn3C)CS[C@H]12)c1csc(N)n1 | inactive
17 | C[N+]1(CC2COC(c3ccccc3)(c3ccccc3)O2)CCCCC1 (centres undefined) | inactive
18 | CC/C=C\CCOC(C)OCC (centres undefined) | inactive
19 | O=C(O)c1cn(C2CC2)c2cc(N3CCNCC3)c(F)cc2c1=O | inactive
20 | CC(C)c1ccc2ncccc2c1 | inactive
21 | CC(=O)N1C[C@H](O)C[C@H]1C(=O)O | inactive
22 | CCCCCCCCCCCCCCC(=O)O | inactive
23 | COc1ccnc(CS(=O)c2nc3cc(OC(F)F)ccc3[nH]2)c1OC (centres undefined) | inactive

Target: Bile acid receptor (Homo sapiens) (UniProt Q96RI1)
Experiment: qHTS assay to identify small molecule antagonists of the farnesoid-X-receptor (FXR) signaling pathway (AID 743217; active means well fitted inhibition curve with a large enough effect in the signal ratio in the repeat runs, not every such curve was filed as active; the % refers to the signal ratio)
Conditions: HEK293T FXR-UAS-bla, beta-lactamase ratio, CDCA-stimulated, 16 h; series mostly up to 62.6 µM
Method in brief: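 HEK 293T FXR-UAS-bla, 5000 cells/well; compound + CDCA 50 uM final; 16 h, 37 °C; B/G FRET substrate 2 h RT; fluorescence.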

Sequence of Bile acid receptor (Homo sapiens) (Q96RI1 whole entry, looked up): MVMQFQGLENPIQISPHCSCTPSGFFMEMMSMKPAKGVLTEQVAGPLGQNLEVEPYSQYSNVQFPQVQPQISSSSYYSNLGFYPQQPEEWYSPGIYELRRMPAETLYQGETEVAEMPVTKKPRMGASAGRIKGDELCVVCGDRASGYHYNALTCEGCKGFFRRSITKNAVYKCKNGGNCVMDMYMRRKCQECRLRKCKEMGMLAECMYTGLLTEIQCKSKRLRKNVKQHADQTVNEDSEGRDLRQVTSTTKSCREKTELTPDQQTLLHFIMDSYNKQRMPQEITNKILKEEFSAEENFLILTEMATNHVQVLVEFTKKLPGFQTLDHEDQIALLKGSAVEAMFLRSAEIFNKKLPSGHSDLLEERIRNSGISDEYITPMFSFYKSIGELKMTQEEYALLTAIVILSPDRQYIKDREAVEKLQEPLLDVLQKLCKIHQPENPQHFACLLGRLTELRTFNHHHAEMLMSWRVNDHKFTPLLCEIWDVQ

Row | SMILES | outcome
24 | CC(=O)Nc1ccc(OCC(O)CNC(C)C)cc1 (centres undefined) | inactive
25 | NS(=O)(=O)Cc1noc2ccccc12 | inactive
26 | CN(C)C(=O)Oc1cccc([N+](C)(C)C)c1 | inactive
27 | CC(CO)(CO)[N+](=O)[O-] | inactive
28 | CC(C#N)(CCC(=O)O)N=NC(C)(C#N)CCC(=O)O (centres undefined) | inactive
29 | CCN1CCOCC1 | inactive
30 | C[C@@H]1C[C@H]2[C@@H]3C[C@H](F)C4=CC(=O)C(Cl)=C[C@]4(C)[C@@]3(F)[C@@H](O)C[C@]2(C)[C@@]1(O)C(=O)CO | inactive
31 | NC(=O)Cc1cccc2ccccc12 | inactive
32 | CO/N=C(\C(=O)N[C@@H]1C(=O)N2C(C(=O)O)=C(CSc3nc(=O)c(O)nn3C)CS[C@H]12)c1csc(N)n1 | inactive
33 | C[N+]1(CC2COC(c3ccccc3)(c3ccccc3)O2)CCCCC1 (centres undefined) | inactive
34 | O=C(O)c1cn(C2CC2)c2cc(N3CCNCC3)c(F)cc2c1=O | inactive
35 | CC(C)c1ccc2ncccc2c1 | inactive
36 | CC(=O)N1C[C@H](O)C[C@H]1C(=O)O | inactive
37 | C[N+]12CCC(CC1)C(OC(=O)C(O)(c1ccccc1)c1ccccc1)C2 (centres undefined) | inactive
38 | O=C1NC(=O)C2CC=CCC12 (centres undefined) | inactive
39 | N[C@H](C(=O)O)[C@@H](O)c1ccc(O)c(O)c1 | inactive

System: not listed separately
Experiment: qHTS assay to identify small molecule agonists of the farnesoid-X-receptor (FXR) signaling pathway - cell viability counter screen (AID 743218); further: nearly all actives have a fitted effect of over 45% in size
Conditions: FXR-bla HEK293T viability, CellTiter-Glo luminescence, 16 h; series mostly up to 62.6 µM
Method in brief: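 HEK 293T FXR-bla cells; 5 h pre-incubation, 16 h compound exposure at 37 C; LiveBLAzer substrate 2 h RT, then CellTiter-Glo 30 min RT, luminescence.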

Row | SMILES | outcome | viability change, negative = cytotoxic
40 | C[N+]1(C)[C@@H]2CC(OC(=O)[C@H](CO)c3ccccc3)C[C@H]1[C@@H]1O[C@@H]12 (some centres undefined) | inactive | –
41 | CC(=O)Nc1ccc(OCC(O)CNC(C)C)cc1 (centres undefined) | inactive | –
42 | CCCO[Si](OCCC)(OCCC)OCCC | inactive | –
43 | C[C@H]1C[C@H]2[C@@H]3CCC4=CC(=O)C=C[C@]4(C)[C@H]3C(=O)C[C@]2(C)[C@@]1(O)C(=O)CO | inactive | –
44 | CCCc1nn(C)c2c(=O)[nH]c(-c3cc(S(=O)(=O)N4CCN(C)CC4)ccc3OCC)nc12 | inactive | –
45 | CC1(C)[C@@H]2CC[C@@]1(C)[C@H](O)C2 | inactive | –
46 | CC(CO)(CO)[N+](=O)[O-] | inactive | –
47 | O=C(CO)[C@@H](O)[C@H](O)[C@@H](O)CO | inactive | –
48 | CC1CCC(CO)CC1 (centres undefined) | inactive | –
49 | CC(C#N)(CCC(=O)O)N=NC(C)(C#N)CCC(=O)O (centres undefined) | inactive | –
50 | CCCCS(=O)(=O)N[C@@H](Cc1ccc(OCCCCC2CCNCC2)cc1)C(=O)O | inactive | –
51 | C[C@@H]1C[C@H]2[C@@H]3C[C@H](F)C4=CC(=O)C(Cl)=C[C@]4(C)[C@@]3(F)[C@@H](O)C[C@]2(C)[C@@]1(O)C(=O)CO | inactive | –
52 | NC(=O)Cc1cccc2ccccc12 | inactive | –
53 | CCOC(=O)c1ccccc1 | inactive | –
54 | C=CN1CCCCCC1=O | inactive | –
55 | C1CCC2(CCCCO2)OC1 | inactive | –
56 | C[N+]1(CC2COC(c3ccccc3)(c3ccccc3)O2)CCCCC1 (centres undefined) | inactive | –
57 | CCCCCCCCCCCCSC | inactive | –
58 | CC(=O)N1C[C@H](O)C[C@H]1C(=O)O | inactive | –
59 | C[N+]12CCC(CC1)C(OC(=O)C(O)(c1ccccc1)c1ccccc1)C2 (centres undefined) | inactive | –
60 | CCN[C@@H]1C[C@H](N)[C@@H](OC2OC(CN)=CCC2N)[C@H](O)[C@H]1O[C@H]1OC[C@](C)(O)[C@H](NC)[C@H]1O (some centres undefined) | – | 10.1% [at 0.55 µM]
61 | CCCCCCCCCCCCCCC(=O)O | inactive | –
62 | O=C1NC(=O)C2CC=CCC12 (centres undefined) | inactive | –
63 | N[C@H](C(=O)O)[C@@H](O)c1ccc(O)c(O)c1 | inactive | –
64 | COc1ccnc(CS(=O)c2nc3cc(OC(F)F)ccc3[nH]2)c1OC (centres undefined) | inactive | –
